The source of these data is PubChem BioAssay AID651598 (Sanford-Burnham Center for Chemical Genomics, 2012).

The experiment deals with Apelin receptor (Homo sapiens) (UniProt P35414). Briefly: APJ beta-arrestin recruitment blockade alongside CXCR6 – cell-based, DiscoveRx, panel, CHO-K1, counter-screen for CXCR6 antagonist project, SAR follow-up (AID 651598). The note with it: CHO-K1 PathHunter beta-arrestin luminescence, antagonist mode; run 4, at 80 µM (top of the series). Background: Recruitment of arrestin is a read-out of receptor activation apart from second messengers.

Where “and” joins values, the source holds several entries; their conditions need not be identical. Identical values can stand only once.

In general, inhibition refers to the drop in the measured response relative to a control, in per cent.

Apelin receptor (Homo sapiens), sequence (P35414 whole entry, looked up): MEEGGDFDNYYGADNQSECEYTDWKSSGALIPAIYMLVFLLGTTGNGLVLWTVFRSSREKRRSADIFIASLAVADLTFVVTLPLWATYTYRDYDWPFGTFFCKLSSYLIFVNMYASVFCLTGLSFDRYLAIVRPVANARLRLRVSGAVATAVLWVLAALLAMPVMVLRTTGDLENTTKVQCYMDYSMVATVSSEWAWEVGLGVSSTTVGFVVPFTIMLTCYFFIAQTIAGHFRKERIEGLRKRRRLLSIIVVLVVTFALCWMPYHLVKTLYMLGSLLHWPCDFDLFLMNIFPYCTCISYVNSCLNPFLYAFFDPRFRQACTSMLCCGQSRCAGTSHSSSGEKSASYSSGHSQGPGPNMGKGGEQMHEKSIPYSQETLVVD

In the case of `COc1cc(C(=O)NC2CC3CCCC(C2)N3CC(=O)Nc2ccccc2)cc(OC)c1OC` (stereo not drawn), the inhibition is 17% and 11.6% and 7.8%. Regarding `COc1cc(C(=O)NC2CCN(CC(=O)Nc3ccccc3)CC2)cc(OC)c1OC`, the inhibition is -1.54%. Consider `COc1cc(C(=O)NC2CC3CCC(C2)N3CC(=O)Nc2ccccc2)cc(OC)c1OC` (stereo not drawn), for which the inhibition was -13.5% and 16.7%.
